Assay in all cases: NCI-60 one-dose screen, 48 h (100 = growth as untreated, 0 = no growth, -100 = all killed)
What all share (settings): 10 µM

Assay [1] deals with SR leukemia.
The subject of assay [2] is RPMI-8226 leukemia.
The subject of assay [3] is OVCAR-8 ovarian.
Assay [4] deals with OVCAR-5 ovarian.
Assay [5] has as its system OVCAR-4 ovarian.
Assay [6] has as its system SK-OV-3 ovarian.
Assay [7] has as its system IGROV1 ovarian.
The test system of assay [8] is OVCAR-3 ovarian.
Assay [9] deals with HS 578T breast.
Assay [10] concerns NCI/ADR-RES ovarian.

The panel holds about 83,000 compounds, 20% with a hit somewhere; the sample as a whole holds those more often.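 96-well plates, one dose, 48 hours. Percent growth reported; active if below 10.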 A number with no mark means an inactive call. Active and inactive are the calls of the source.

For `COc1nc(N)nc2c1ncn2C1OC(CO)CC1O` (stereo not given), the growth in [1] is 115%; in assay [2] it was 92%; in [3] it was 101%; in [4] it was 100%; in assay [5], 120%; in [6], 98.5%. For the same molecule, the growth is 112% in assay [7], 118% in assay [8], 117% in assay [9] and 107% in [10].

For the molecule `Oc1ccc(N=Nc2ccc(Br)cc2)c(O)c1`, the growth is -8.8% (active) in assay [1]; -37.3% (active) in assay [2]; 24.1% in assay [3]; 80.7% in assay [4]; 33.7% in [5]; 25.7% in [6]. The growth in [7] was -15.3% (active); in assay [8], -65.2% (active); in assay [9], 10.4%; in [10] it was -55.4% (active).

Turning to `Cn1cnc2nc(Cl)nc(Cl)c21`, the growth was 27.9% in [1]; 23.4% in assay [2]; 24.3% in [3]; 59.8% in [4]; 42.4% in assay [5]; 61.2% in assay [6]. Besides, the growth in assay [7] is 30.3%; in assay [8] it was -27.8% (active); in assay [9] it was 72.4%; in [10], 27.1%.

Regarding `CC(=O)/C(Cc1ccccc1)=N/O`, the growth in assay [1] was 81.8%; in assay [2] it was 97.5%; in assay [3], 96.1%; in [4], 97.7%; in [5], 92%; in [6] it was 89.3%. Besides, the growth is 112% in assay [7], 106% in assay [8], 100% in assay [9] and 99.9% in assay [10].

As to `C=C1CC/C=C(\C)C(=O)C[C@@H]2[C@@H]1CC2(C)C`, the growth in assay [1] is 95.7%; in [2], 68.3%; in [3] it was 98.1%; in assay [4], 108%; in assay [5] it was 110%; in assay [6], 101%. In addition, the growth in assay [7] is 11.4%; in [8], 96.7%; in [9] it was 122%; in [10] it was 115%.

Consider `CCN(CC)CCCC(C)Nc1ccnc(/C=C/c2ccc(Cl)cc2)c1` (stereo not given), for which the growth was -19% (active) in [1]; -26.3% (active) in assay [2]; 14.8% in assay [3]; 47.1% in assay [4]; 15.4% in assay [5]; 72.8% in assay [6]. Further, the growth is 41.2% in assay [7], 26.5% in assay [8], 47.1% in assay [9] and 56.1% in [10].

Consider `FC(F)(F)c1ccc2c(c1)N(CCCN1CCN(C3CC3)CC1)c1ccccc1S2`, for which the growth in assay [1] was 7.62% (active); in assay [2] it was 51.9%; in assay [3] it was 46.9%; in assay [4] it was 89.7%; in [5], 73.6%; in [6], 83.9%. Further, the growth in assay [7] was 50.2%; in assay [8], 24.9%; in assay [9], 75.3%; in assay [10] it was 61.2%.

On to `Cc1cccc(CO)c1`, for which the growth was 109% in assay [1]; 114% in [2]; 101% in [3]; 107% in [4]; 103% in assay [5]; 107% in assay [6]. For the same molecule, the growth in [7] is 115%; in assay [8], 98.9%; in [9], 101%; in [10], 106%.

Turning to `O=C(O)c1cccc([N+](=O)[O-])c1`, the growth in assay [1] is 97.4%; in [2], 120%; in [3], 103%; in assay [4], 120%; in assay [5], 105%; in [6] it was 113%. Further, the growth was 113% in [7], 109% in assay [8], 110% in assay [9] and 107% in assay [10].

`CC(=O)c1ccc2c(ccc3ccccc32)c1`: the growth in assay [1] was 97.2%; in assay [2] it was 101%; in assay [3] it was 94.7%; in assay [4] it was 104%; in assay [5] it was 100%; in assay [6], 112%. Besides, the growth is 101% in assay [7], 115% in assay [8], 107% in [9] and 108% in assay [10].

For the molecule `CC(=O)OCCC(C)CCC=C(C)C` (stereo not given), the growth is 108% in assay [1]; 95% in assay [2]; 102% in assay [3]; 102% in assay [4]; 107% in assay [5]; 111% in assay [6]. Moreover, the growth in [7] was 112%; in assay [8] it was 121%; in assay [9] it was 104%; in [10], 107%.

Consider `CC1(C(=O)O)NC(C(=O)O)Cc2c1[nH]c1ccccc21` (stereo not given), for which the growth in [1] was 92.8%; in assay [2] it was 95.4%; in [3], 104%; in assay [4] it was 101%; in assay [5], 105%; in assay [6], 92.7%. The growth in assay [7] is 107%; in [8] it was 112%; in assay [9], 109%; in assay [10], 104%.

Consider `CCOC(=O)c1cc2cccc(OC)c2oc1=O`, for which the growth in assay [1] is 104%; in assay [2] it was 95.4%; in assay [3] it was 116%; in assay [4] it was 114%; in [5], 109%; in [6], 117%. The growth is 108% in [7], 138% in assay [8], 121% in assay [9] and 111% in assay [10].

Regarding `NC(N)=Nc1cc2ccccc2c2ccccc12`, the growth in assay [1] is 44.3%; in assay [2], 33.5%; in [3], 45.9%; in [4] it was 95.8%; in [5], 74.4%; in assay [6], 80.2%. The growth in assay [7] was 65.2%; in assay [8], 73.1%; in [9], 96.4%; in [10] it was 95.1%.
